Data: PubChem BioAssay (NCATS)
Inconclusive results are not listed. A number with no mark means an inactive call. The source made the active and inactive calls. Calls come from the whole dose curve; as a rule, active = well fitted activation curve with a large enough effect; inconclusive = small, poorly fitted or top-dose-only effect; inactive = no such curve, though single readings can be large or run the other way.

Molecular target: Cellular tumor antigen p53 (Homo sapiens) (UniProt P04637)
Assay: Primary qHTS for small molecule compounds that upregulate eGFP-tagged delta133p53alpha (in N-terminal) cells. (AID 2060322); note: nearly all actives have a fitted effect of over 75% in size;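 for activation: series mostly up to about 56 µM; 0% = DMSO vehicle and 100% = reference activator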
Conditions: NCI-H358 eGFP-delta133p53alpha fluorescence, 24 h; activation: stronger effect = higher value
How it was run: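 NCI-H358 cells pre-induced 24 h with 10 ng/ml doxycycline to express N-terminal eGFP-delta133p53alpha, then dosed 24 h at 37C without doxycycline; fixed, Hoechst-stained, GFP intensity by laser scanning cytometry, normalized to DMSO (0%) and 57.5 uM 5-azacytidine (100%).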
Potency is the fitted concentration of half-maximal effect.

Sequence of Cellular tumor antigen p53 (Homo sapiens) (P04637 whole entry, looked up): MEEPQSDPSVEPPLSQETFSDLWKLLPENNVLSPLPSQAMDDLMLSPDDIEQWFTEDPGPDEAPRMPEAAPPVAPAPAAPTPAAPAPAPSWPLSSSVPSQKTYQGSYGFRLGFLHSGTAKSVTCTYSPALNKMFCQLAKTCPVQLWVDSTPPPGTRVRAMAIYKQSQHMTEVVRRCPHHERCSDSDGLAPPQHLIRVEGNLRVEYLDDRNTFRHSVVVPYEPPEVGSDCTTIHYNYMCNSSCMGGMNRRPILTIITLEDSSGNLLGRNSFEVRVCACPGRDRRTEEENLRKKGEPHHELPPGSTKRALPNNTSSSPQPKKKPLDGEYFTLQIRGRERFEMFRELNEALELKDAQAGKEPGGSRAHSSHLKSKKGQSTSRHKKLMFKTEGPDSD

Compound	activation	Potency
COC(=O)C1=C2Nc3ccccc3C23CCN2CCCC(C(C)O)(C1)C23 (centres undefined)	18.8%	
Cc1ccc(CNc2ncnc3ccc(-c4ccc(CO)o4)cc23)o1	-4.46%	
CC1(C)CC[C@]2(C(=O)O)CC[C@]3(C)C(=CCC4[C@@]5(C)CCC(O[C@@H]6OC[C@H](O)[C@H](O)[C@H]6O[C@@H]6O[C@H](CO)[C@@H](O)[C@H](O)[C@H]6O)[C@@](C)(CO)C5CC[C@]43C)[C@@H]2C1 (some centres undefined)	14.3%	
C[C@@H]1C[C@H]2O[C@@]3(O[C@@H]2C(C)(C)O)C(O)[C@@]2(C)C4CCC5C(C)(C)[C@@H](O[C@H]6OC[C@H](O)[C@@H](O)[C@@H]6O)CC[C@@]56C[C@@]46CC[C@]2(C)C13 (some centres undefined)	-26.7%	
H-DPPDPDRFYGMM-NH2	-11%	
C/C(=C/CCC(CO)C1CCC2(C)C3CCC4C(C)(C)C(OC5OC(CO)C(O)C(O)C5O)CC(O)C45CC35CCC12C)COC1OC(CO)C(O)C(O)C1O (centres undefined)	-10.7%	
C=C(C)C(=O)OC1CC(CO)CCC/C(CO)=C/C2OC(=O)C(=C)C21 (centres undefined)		14.8 µM (active)
COC(=O)[C@H]1[C@H]2C[C@@H]3c4[nH]c5cc(OC)ccc5c4CCN3C[C@H]2C[C@@H](OC(=O)/C=C/c2cc(OC)c(OC)c(OC)c2)[C@@H]1OC		7.93 µM (active)
CC(=O)O[C@H]1[C@H](C)[C@@H](O)[C@H]2[C@@H]1C=C(C(=O)O)[C@H]1C[C@@H]3[C@H]([C@H]21)[C@H]1C(=O)O[C@@H]2CC[C@@]3(C)O[C@]1(O)[C@@H]2C	-11.5%	
